Laboratory results as given in PubChem BioAssay AID1508600 (Functional Genomics Laboratory (NCATS/FGL), 2020).
Among all 53,000 sequences or so, about 3,700 (7%) were called active. The sample as a whole holds a higher share of actives than the screen did. Unmarked numbers belong to inactive results.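 Rule for the calls: active = gene knockdowns whose robust z-score for IL-1 alpha signal is at least 2 or at most -2, so actives lie on both sides; inactive = the rest.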

experiment: Components of the Cytosolic LPS Sensing Pathway: Gene Identification via Genome-wide siRNA Screen; conditions: RAW264.7 macrophages, IL-1a HTRF, actives lie on both sides, screened at 100 nM (by protocol), cells primed 5 h with Pam3CSK4 first;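 note: robust z of the log signal after scaling to non-targeting control siRNA wells of the plate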
Summary of the method: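 Knockdown: 100 nM siRNA, 48h, RAW264.7. Stimulation: Pam3CSK4 5 h, then LipidA via TransIT-TKO 24 h. Output: supernatant IL-1a HTRF, negative-control-normalized, log robust z-score; viability by CellTiter-Glo.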

| Sequence | z-score |
| --- | --- |
| GGAGAUGGACUCACUGAUGTT against Zscan20 | -1.32 |
| CCAAGAAAAGUCCAGAAGCTT against Rorb | 0.379 |
| CCAAAAAGAGCGAUUACCCTT against Shc1 | 0.368 |
| GGUGAUGGUGUAAAAUACATT against Dab2 | 4.98 (active) |
| GCAACAGGUUAGAAUAGACTT against Scd3 | -1.36 |
| GCCUGUUGCUAUGAAUGGUTT against Zfp597 | -0.353 |
| GCGCAGAACCCAGAUGAAGTT against Necap2 | 0.836 |
| GGCAAAGUUGCCAGAUGAATT against Mettl23 | 2.42 (active) |
| GGCCUUAGUAUUCUGCCUCTT against Nuak1 | 0.395 |
| CCCAAGCAACCCUUAUCAATT against Mcee | -0.315 |
| GGAGACAAAGCAUUAUCUATT against Usp33 | -0.366 |
| GCUGAUUGAACUGAAUGGATT against Slc22a21 | -1.27 |
| GGCAUAGAAGAGAUGACAGTT against Fabp7 | -2.18 (active) |
| GCUGAUUGAGCAUCCGAUGTT against Ggt1 | 2.78 (active) |
| GGUCAUGCUGAUCAGCGACTT against Itfg2 | -0.564 |
| GGACUUUGUACAUUGUUUUTT against Actb | 2.2 (active) |
| GGUGAAGAAAGCGGAAAAGTT against Cstf3 | -0.19 |
| GGUGGUUAUGAUCUAUGAUTT against Dazap1 | -1.43 |
| GGAAGAGGAGAAGAAAAAGTT against Syf2 | -1.25 |
| GCCUCUUUAUAAUAUAAGGTT against Pcgf6 | -0.687 |
| GGAACUAAAUGUGAAACAUTT against Ift52 | -2.07 (active) |
| GGACCGUAUCCCAAAAGAUTT against Klf1 | -0.968 |
| CCGAGUGGUUAGCUACCAGTT against Ccl24 | 2.4 (active) |
| GCAUUAUGUCAGUAGCUCATT against Snrpb | -3.47 (active) |
| GGAGCUCUGGCACUUUGUCTT against Gramd1b | 0.37 |
| GGAUUUCGAGAAAAUCAACTT against Kctd4 | -0.225 |
| GGAGACCUGAAUUUUUCAGTT against Tab2 | 0.469 |
| GGCAAAGAGAUUGACAUUGTT against Kif2c | -0.991 |
| GGACAAUCCAUAAGUUAAATT against Scai | 0.22 |
